Measured values published in PubChem BioAssay AID504895 (National Center for Advancing Translational Sciences (NCATS), 2011).
Results filed as inconclusive are left out. Active and inactive are the calls of the source. Calls come from the whole dose curve; as a rule, active = well fitted curve in the direction sought with a large enough effect; inconclusive = small, poorly fitted or top-dose-only effect, or another doubt; inactive = no such curve, though single readings can be large or run the other way.

Biological target: Protein phosphatase EYA2 (Homo sapiens) (UniProt O00167)
Assay: Inhibitors of Eya2ED: Hit Confirmation in Primary Screen
Settings: Recombinant Eya2ED, OMFP fluorescence phosphatase assay; series mostly up to 76.9 µM
Excerpt: The Eya proteins (Eya1-4) were originally identified as essential co-activators of the Six1 transcription factor. […] Knockdown of Six1 decreases cancer cell proliferation and metastases in several different cancer models. […] A fluorescence-based HTS assay has been perfomed against the Molecular Libraries Small Molecule Repository (MLSMR) and has the AID 488837 in this database. After completion of the primary screen, hits were re-ordered and tested again in the primary screen in a 12 point titration. NIH Chemical Genomics Center [NCGC] NIH Molecular Libraries Probe Centers Network [MLPCN] MLPCN Grant: DA030559-01 Assay Submitter (PI): Rui Zhao, University of Colorado, Denver
The Eya2 enzyme was kindly provided by the laboratory of Dr. Rui Zhao. The 3-O-methyl-fluorescein phosphate (OMFP) substrate and all buffer reagents were purchased from Sigma Aldrich. qHTS Assay Setup: 1. Buffer- 50 mM HEPES pH 7.5, 50 mM NaCl, 5 uM MgCl2, 0.05% BSA, 1 mM DTT. 2. OMFP Stock- 10 mM solution prepared in 100% DMSO and stored in single use aliquots at -20C. Assay Procedure- 1. Dispense 1.5 ul per well of Eya2 at 0.2 uM in black medium binding 1536 well Greiner plate 2. Transfer 23 nl of compound and control compound (EGTA) to plate 3. Incubate at ambient for 10 minutes 4. Dispense 1.5 ul per well of OMFP at 50 uM 5. Incubate at ambient for 10 minutes 6. Read on ViewLux using Excitation = 485 nm, Emission = 525 nm

Protein phosphatase EYA2 (Homo sapiens), sequence (O00167 whole entry, looked up): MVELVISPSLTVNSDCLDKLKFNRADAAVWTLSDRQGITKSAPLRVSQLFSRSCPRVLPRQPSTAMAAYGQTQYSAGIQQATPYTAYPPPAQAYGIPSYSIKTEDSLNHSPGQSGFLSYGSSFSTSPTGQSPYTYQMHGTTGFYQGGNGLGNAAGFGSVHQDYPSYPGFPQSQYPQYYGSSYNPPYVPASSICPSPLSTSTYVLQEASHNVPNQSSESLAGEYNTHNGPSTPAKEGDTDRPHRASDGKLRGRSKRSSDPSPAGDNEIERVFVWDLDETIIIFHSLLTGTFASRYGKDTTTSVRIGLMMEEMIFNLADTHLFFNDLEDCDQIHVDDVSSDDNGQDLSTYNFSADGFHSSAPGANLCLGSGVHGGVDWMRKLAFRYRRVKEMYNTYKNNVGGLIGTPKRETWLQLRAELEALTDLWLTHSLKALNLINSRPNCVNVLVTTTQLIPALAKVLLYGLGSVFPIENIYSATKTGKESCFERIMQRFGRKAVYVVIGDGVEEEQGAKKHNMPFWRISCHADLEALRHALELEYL

Potency, inactive:
CCN(C(=O)COC(=O)c1cc(OC)c(OC)cc1[N+](=O)[O-])C1CCS(=O)(=O)C1 (stereo not given), CCCOc1ccc(S(=O)(=O)N2CCN(C)CC2)c2ccccc12, Cc1onc(-c2ccccc2Cl)c1C(=O)OCC(=O)N1CCC(C)CC1, CC(C)CN1C(=O)c2ccc(NC(=O)c3ccccc3F)cc2C1=O, COc1ccc(CCc2nc(C)ccc2O)cc1, Cc1ccc(NC(=O)CC2C(=O)NC3CCCCC3N2C(=O)c2ccc(F)cc2)cc1C (stereo not given), Cc1c(NC(=O)C(C)OC(=O)CCC2CCCC2)c(=O)n(-c2ccccc2)n1C (stereo not given), CCCC(=O)Nc1cccc(NC(=O)c2ccc3c(c2)OCCO3)c1, O=C(O)/C=C/C(=O)Nc1ccc2nccnc2c1, O=S(=O)(c1ccc(F)cc1)N1CCC2(CC1)OCCN2S(=O)(=O)c1cccs1, CC(NC(=S)NNS(=O)(=O)c1ccc(C(C)(C)C)cc1)c1ccccc1 (stereo not given), N=C(N)SCc1ncccc1O, NC(=O)Nc1ccc(C(=O)OCC(=O)NC2CCCCC2)cc1, Cc1cc(C(=O)N/N=C/C=C/c2ccc3c(c2)OCO3)n[nH]1, O=C(CSc1c2c(nc3cc(Cl)ccc13)CCCC2)NCc1ccco1, CCOc1cc(C)c(Cl)cc1S(=O)(=O)NCc1ccco1, Cc1ccc(NC(=O)c2sc(N)nc2-c2ccc([N+](=O)[O-])cc2)cc1C, COc1ccc(-c2nnn(-c3cc(Cl)cc(Cl)c3)c2N)cc1, COc1ccccc1N1C(=O)C2C3C=CC(C3)C2C1=O (stereo not given), Cc1cccc(-n2c(-c3csc(C(C)C)c3)n[nH]c2=S)c1, CC1(c2ccccc2Cl)NC(=O)N(CC(=O)N2CCc3ccccc3C2)C1=O (stereo not given), O=C(NCc1ccccn1)C1CCCN(Cc2cnn(-c3ccccc3)c2-n2cccc2)C1 (stereo not given), Cc1ccc2occ(/C=N/NC(=O)[C@@H](N)Cc3ccccc3)c(=O)c2c1, Cc1ccc(CCNC(=O)c2cc(C)nn2-c2ccccc2)cc1, CCOc1ccc(S(=O)(=O)NC(C)C(=O)NCc2ccncc2)cc1 (stereo not given), O=C(c1ccccc1Cl)N1CCN(C(=O)C2CCCO2)CC1 (stereo not given), COc1ccc(CCN=C(C)C2=C(O)C(c3ccccc3)OC2=O)cc1OC (stereo not given), COc1c(O)ccc(/C=N\NC(=O)c2ccc3c(c2)OCO3)c1[N+](=O)[O-], Cc1ccc(S(=O)(=O)NNC(=S)NCCc2ccccc2)cc1, Cc1nn(-c2nc(-c3ccco3)cc(C(F)(F)F)n2)c(C)c1Cl, COc1ccc(Cl)cc1CSc1ncn[nH]1, CCOC(=O)C1CCCN(Cc2cc(Br)c(OC)cc2OC)C1 (stereo not given), O=C(O)C1CC(=O)N(c2ccc(Br)cc2)C1 (stereo not given), Cc1cccn2c(=O)nc(SCC(=O)NCc3ccc(F)cc3)nc12, CC(=O)c1ccc(NC(=O)C2(c3ccccc3)CC2(Cl)Cl)cc1 (stereo not given), Oc1oc(C=Nc2ccc(F)cc2F)c2ccccc12, Cc1nn(C)c(C)c1NC(=O)Nc1ccc(Cl)c(Cl)c1, COc1ccccc1OCCCCOc1ccccc1F, CO/N=C(\N)c1nonc1N, COC(=O)c1ccc(Cn2cc([N+](=O)[O-])cn2)cc1
